Reference: ChEMBL document CHEMBL1157539, “Thousands of chemical starting points for antimalarial lead identification” (Nature, 2010)

Experiments:
Assay type in all cases: functional
Plasmodium falciparum [1] = test: GSK_TCMDC: Inhibition of Plasmodium falciparum 3D7 in whole red blood cells, using parasite LDH activity as an index of growth. Test compounds present at 2uM
Plasmodium falciparum [2] = test: GSK_TCMDC: Inhibition of Plasmodium falciparum Dd2 in whole red blood cells, using parasite LDH activity as an index of growth. Test compounds present at 2uM
HepG2 = test: GSK_TCMDC: Percent inhibition of human HepG2 cell line. Test compounds present at 10uM.

SMILES	Inhibition (Plasmodium falciparum [1])	Inhibition (Plasmodium falciparum [2])	Inhibition (HepG2)
CCCOc1c(CCNCCCCNCCc2ccc3ccccc3c2OCCC)ccc2ccccc12.CS(=O)(=O)O	100%	78%	100%
CN(C)Cc1cccc(-c2cc3c(-c4cnn(C)c4)c(Cl)cnc3[nH]2)c1	96%	21%	75%
Cc1ccc2c(N/N=C/c3cccc([N+](=O)[O-])c3)cc(C)nc2c1	100%	97%	33%
COc1ccc2c(=O)c3ccc(OC)cc3[nH]c2c1	93%	75%	12%
